In PubChem BioAssay AID1159580 (chemical genetic matrix, 2015):
Several values for one entry are separate records, joined by “and”; a condition that tells them apart may be missing. Identical values can stand only once. In all, about 5,500 compounds went through this assay and about 2,000 (36%) were called active. Another 18% or so got no clear call; they are omitted. Cut-off read from the data, not from the text of the source: active = normalized growth mostly below about 0.91 (no sharp cut-off); inconclusive = no clear call, values can overlap the other calls; inactive = mostly above about 0.92. This is one part of the list.

Experiment: chemical genetic growth profiling, strain panel (AID 1159580);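 note: tested at 20 µM; growth read once vehicle control cultures reached saturation at 30 °C; 1 = growth at the plate median or of vehicle wells; lower values mean less growth of the strain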
Conditions: S. cerevisiae deletion strains, growth OD

Measured: normalized growth

CC(=O)OCC(=O)[C@@]12OC(C)(C)O[C@@H]1CC1C3C[C@H](F)C4=CC(=O)C=C[C@]4(C)[C@@]3(F)[C@@H](O)C[C@@]12C (some centres not stated)
inactive: locus YAL013W, strain DEP1, hits give low values 1 | locus YAL021C, strain ccr4, hits give low values 1.01 | locus YAL026C, strain drs2, hits give low values 1.02 | locus YAL030W, strain snc1, hits give low values 1.02 | locus YBL061C, strain skt5, hits give low values 1.03 | locus YBR009C, strain hhf1, hits give low values 1.01 | locus YBR021W, strain FUR4, hits give low values 0.996 | locus YBR023C, strain chs3, hits give low values 1.03 | locus YBR171W, strain sec66, hits give low values 1.03 | locus YBR229C, strain ROT2, hits give low values 1.01 | locus YBR231C, strain swc5, hits give low values 0.989 | locus YBR279W, strain paf1, hits give low values 1.03 | locus YCL011C, strain gbp2, hits give low values 1.04 | locus YCL016C, strain dcc1, hits give low values 1.03 | locus YCL029C, strain bik1, hits give low values 1.01 | locus YCL061C, strain MRC1, hits give low values 1.01 | locus YCL069W, strain vba3, hits give low values 1.02 | locus YCR088W, strain abp1, hits give low values 1.02 | locus YDL005C, strain med2, hits give low values 1.03 | locus YDL035C, strain GPR1, hits give low values 0.99 | locus YDL040C, strain nat1, hits give low values 1.02 | locus YDL074C, strain BRE1, hits give low values 1.01 | locus YDL101C, strain DUN1, hits give low values 1.01 | locus YDL134C, strain PPH21, hits give low values 0.99 | locus YDL185W, strain tfp1, hits give low values 1.02 | locus YDL192W, strain arf1, hits give low values 1.02 | locus YDR001C, strain nth1, hits give low values 1.02 | locus YDR069C, strain doa4, hits give low values 0.998 | locus YDR101C, strain arx1, hits give low values 0.965 | locus YDR137W, strain rgp1, hits give low values 1.03 | locus YDR150W, strain NUM1, hits give low values 1.01 | locus YDR159W, strain sac3, hits give low values 0.989 | locus YDR162C, strain NBP2, hits give low values 0.989 | locus YDR195W, strain ref2 0.999 | locus YDR297W, strain sur2, hits give low values 1.02 | locus YDR318W, strain mcm21, hits give low values 1.02 | locus YDR334W, strain swr1, hits give low values 1.02 | locus YDR335W, strain msn5, hits give low values 1.03 | locus YDR388W, hits give low values 1.01 | locus YDR392W, strain spt3, hits give low values 0.981 | locus YDR502C, strain sam2, hits give low values 1 | locus YEL003W, strain gim4, hits give low values 1.02 | locus YEL037C, strain rad23, hits give low values 1.02 | locus YEL061C, strain CIN8 (second series), hits give low values 1.02 | locus YEL061C, strain CIN8, hits give low values 1.01 | locus YER015W, strain faa2, hits give low values 1.02 | locus YER016W, strain bim1, hits give low values 1.01 | locus YER110C, hits give low values 1.02 | locus YER111C, strain swi4, hits give low values 1.04 | locus YER155C, strain BEM2 (second series), hits give low values 0.995 | locus YER155C, strain BEM2, hits give low values 1.01 | locus YER167W, strain BCK2, hits give low values 0.996 | locus YFR010W, strain ubp6, hits give low values 1.01 | locus YGL078C, strain dbp3, hits give low values 1.02 | locus YGL086W, strain mad1, hits give low values 0.992 | locus YGL167C, strain pmr1, hits give low values 1.02 | locus YGL173C, strain kem1, hits give low values 1.02 | locus YGL227W, strain vid30, hits give low values 1.03 | locus YGL240W, strain doc1, hits give low values 1.01 | locus YGL248W, strain PDE1, hits give low values 1.01 | locus YGL253W, strain hxk2, hits give low values 1.01 | locus YGR135W, strain pre9, hits give low values 1.07 | locus YGR252W, strain gcn5, hits give low values 1.1 | locus YHR013C, strain ard1, hits give low values 1.04 | locus YHR027C, strain rpn1, hits give low values 1.02 | locus YHR030C, strain SLT2, hits give low values 0.995 and 0.988 | locus YHR079C, strain IRE1 (second series), hits give low values 1.01 | locus YHR079C, strain IRE1, hits give low values 1 | locus YHR094C, strain hxt1, hits give low values 1.02 | locus YHR129C, strain ARP1, hits give low values 1.01 | locus YHR142W, strain chs7, hits give low values 1.04 | locus YHR200W, strain rpn10, hits give low values 1.01 | locus YIL066C, strain RNR3, hits give low values 1 | locus YIL073C, strain SPO22, hits give low values 1.02 | locus YIL125W, strain kgd1, hits give low values 1 | locus YIR030C, strain dcg1, hits give low values 1.03 | locus YJL092W, strain hpr5, hits give low values 1.03 | locus YJL095W, strain BCK1 (second series), hits give low values 1.02 | locus YJL095W, strain BCK1, hits give low values 1.03 and 0.999 | locus YJL115W, strain asf1, hits give low values 1.01 | locus YJL129C, strain trk1, hits give low values 1.03 | locus YJL134W, strain LCB3, hits give low values 1.01 | locus YJL154C, strain vps35, hits give low values 1.02 | locus YJL164C, strain tpk1, hits give low values 1.02 | locus YJL166W, strain qcr8, hits give low values 1.04 | locus YJL168C, strain set2, hits give low values 1.02 | locus YJL187C, strain SWE1 (second series), hits give low values 1.01 | locus YJL187C, strain SWE1, hits give low values 1.02 | locus YJR043C, strain POL32, hits give low values 0.999 | locus YJR066W, strain TOR1, hits give low values 0.937 | locus YJR075W, strain HOC1, hits give low values 1 | locus YKL009W, strain mrt4, hits give low values 1.01 | locus YKL068W, hits give low values 1.01 | locus YKL085W, strain MDH1 (second series), hits give low values 1.01 | locus YKL085W, strain MDH1, hits give low values 1.01 | locus YKL160W, strain elf1, hits give low values 1.05 | locus YKR001C, strain vps1, hits give low values 1 | locus YKR026C, strain gcn3, hits give low values 1.02 | locus YKR091W, strain srl3, hits give low values 1.02 | locus YLL001W, strain dnm1, hits give low values 1.03 | locus YLL026W, hits give low values 1.02 | locus YLL041C, strain sdh2, hits give low values 1.01 | locus YLR027C, strain aat2, hits give low values 1.01 | locus YLR039C, strain RIC1, hits give low values 1.06 | locus YLR058C, strain SHM2, hits give low values 1.01 | locus YLR102C, strain apc9, hits give low values 1.01 | locus YLR113W, strain HOG1, hits give low values 1.02 | locus YLR221C, strain rsa3, hits give low values 1.03 | locus YLR258W, strain gsy2, hits give low values 1.04 | locus YLR262C, strain YPT6 (second series), hits give low values 1.04 | locus YLR262C, strain YPT6, hits give low values 0.987 | locus YLR268W, strain sec22, hits give low values 1.01 | locus YLR320W, strain mms22, hits give low values 1.06 | locus YLR330W, strain CHS5, hits give low values 1.01 | locus YLR342W, strain FKS1 (second series), hits give low values 1.03 | locus YLR342W, strain FKS1, hits give low values 1.03 | locus YLR357W, strain rsc2, hits give low values 1.01 | locus YLR370C, strain arc18, hits give low values 1.03 | locus YLR371W, strain rom2, hits give low values 1.01 | locus YLR384C, strain iki3, hits give low values 1.03 | locus YLR418C, strain cdc73, hits give low values 1.03 | locus YML016C, strain PPZ1, hits give low values 1 | locus YML032C, strain rad52, hits give low values 0.996 | locus YML120C, strain ndi1, hits give low values 1.04 | locus YML124C, strain tub3, hits give low values 1.03 | locus YMR058W, strain fet3, hits give low values 1.01 | locus YMR078C, strain ctf18, hits give low values 1.01 | locus YMR125W, strain sto1, hits give low values 1.03 | locus YMR129W, hits give low values 1.02 | locus YMR205C, strain PFK2, hits give low values 1.05 | locus YMR223W, strain ubp8, hits give low values 1.05 | locus YMR231W, strain pep5, hits give low values 1.02 | locus YMR307W, strain GAS1, hits give low values 1.04 | locus YNL067W, strain RPL9B, hits give low values 0.995 | locus YNL071W, strain lat1, hits give low values 1.03 | locus YNL153C, strain GIM3, hits give low values 1.01 | locus YNL183C, strain NPR1, hits give low values 0.945 | locus YNL209W, strain ssb2, hits give low values 1.03 | locus YNL233W, strain BNI4, hits give low values 1.01 | locus YNL248C, strain rpa49, hits give low values 1.02 | locus YNL250W, strain rad50, hits give low values 1.03 | locus YNL271C, strain bni1, hits give low values 1.04 | locus YNL298W, strain CLA4, hits give low values 1.04 | locus YNL307C, strain MCK1, hits give low values 1.02 | locus YNL322C, strain KRE1 (second series), hits give low values 1.04 | locus YNR049C, strain mso1, hits give low values 1.02 | locus YNR052C, strain pop2, hits give low values 1.01 | locus YOL006C, strain TOP1, hits give low values 1.03 | locus YOL012C, strain htz1 2.14 | locus YOL147C, strain pex11, hits give low values 1.02 | locus YOR001W, strain rrp6, hits give low values 1 | locus YOR061W, strain CKA2, hits give low values 1.01 | locus YOR069W, strain VPS5, hits give low values 1.01 | locus YOR070C, strain gyp1, hits give low values 1.03 | locus YOR080W, strain dia2, hits give low values 1.02 | locus YOR083W, strain WHI5, hits give low values 1.04 | locus YOR106W, strain vam3, hits give low values 1.05 | locus YOR136W, strain idh2, hits give low values 1.01 | locus YOR144C, strain elg1, hits give low values 1 | locus YOR184W, strain ser1, hits give low values 1.01 | locus YOR231W, strain MKK1, hits give low values 0.999 | locus YOR265W, strain rbl2, hits give low values 1.02 | locus YOR270C, strain vph1, hits give low values 1.03 | locus YOR290C, strain snf2, hits give low values 0.982 | locus YOR316C, strain cot1, hits give low values 1.01 | locus YPL051W, strain arl3, hits give low values 1.02 | locus YPL055C, strain LGE1, hits give low values 1.01 | locus YPL078C, strain atp4, hits give low values 1.04 | locus YPL106C, strain sse1, hits give low values 1 | locus YPL240C, strain hsp82, hits give low values 1.01 | locus YPL241C, strain CIN2, hits give low values 0.999 | locus YPL256C, strain CLN2, hits give low values 0.974 | locus YPR119W, strain clb2, hits give low values 1.01 | locus YPR141C, strain kar3, hits give low values 1.02 | locus YPR163C, strain tif3, hits give low values 1.02 | locus YPR167C, strain met16, hits give low values 1.02 | strain wtn01, hits give low values 1.02
